From PubChem BioAssay (Tox21) come the findings set out here.

Inconclusive results are not listed. Where a call stands in place of a potency, no number is given. Activity calls are given as the source filed them. Calls come from the whole dose curve; as a rule, active = well fitted cell-killing curve with a large enough effect in the repeat runs; inconclusive = weak or mixed curves, or effect the other way; inactive = no such curve, though single readings can be large or run the other way.
Potency is the fitted concentration of half-maximal effect.

A short description of this assay: qHTS assay to identify small molecule antagonists of the vitamin D receptor (VDR) signaling pathway - cell viability counter screen (AID 743225). Note: nearly all actives have a fitted effect of over 50% in size. Particulars: VDR-bla HEK293T viability, CellTiter-Glo luminescence, 16 h; series mostly up to 61 µM. An excerpt:
U.S. Tox21 Program National Center for Advancing Translational Sciences [NCATS] NIH Chemical Genomics Center [NCGC] U.S. Environmental Protection Agency [EPA] National Institutes of Environmental Health Sciences [NIEHS] National Toxicology Program [NTP] U.S. Food and Drug Administration [FDA] Tox21 Assay Overview: The vitamin D receptor (VDR), a member of nuclear hormone receptor superfamily, plays a critical role in calcium homeostasis and bone metabolism. It is also involved in cell differentiation and growth, and thrombogenicity. To identify the compounds that inhibit VDR signaling, the VDR-UAS-bla HEK 293T cell line (Invitrogen, Carlsbad, CA, USA) containing a beta-lactamase reporter gene under the control of an upstream activator sequence (UAS) was used to screen the Tox21 10K compound library. The cytotoxicity of the Tox21 compound library against the VDR-bla cell line was tested in parallel by measuring the cell viability using CellTiter-Glo assay (Promega, Madison, WI) in the same wells.
Tox21 Assay Protocol Summary: VDR-bla cells were dispensed at 2,000 cells/5 uL of assay medium per well into black wall/clear-bottom 1536-well plates using a Multidrop Combi (Thermo Fisher Scientific, Waltham, MA) dispenser. After the assay plates were incubated at a 37C and 5% CO2 for 4 h, 23 nL of compounds dissolved in DMSO, positive controls or DMSO only was transferred to the assay plate by a Pintool station (Kalypsys, San Diego, CA), followed by addition of 1 uL of 1-alpha, 25-Dihydroxy Vitamin D3 (3 nM, final concentration in the wells) using a Bioraptr Flying Reagent Dispenser (FRD) workstation (Beckman Coulter, Indianapolis, IN). The plates were incubated at 37C and 5% CO2 for 16 h, and then 1 uL of LiveBLAzerTM B/G FRET substrate was added using a Bioraptr FRD. The plates were incubated at room temperature for 2 h and fluorescence intensity was measured by an Envision plate reader (PerkinElmer, Shelton, CT). For cell viability readout that measures cytotoxicity, 3 ul/well of CellTiter-Glo reagent was added into the assay plates using a Bioraptr FRD. After 30 min incubation at room temperature, the luminescence intensity in the plates was measured using a ViewLux plate reader (PerkinElmer).
For orientation: In qHTS, concentration-response curves come from the screen itself.
For the compound `Cn1cc[n+](C)c1` (tested in a mixture with another compound), the Potency entry is “inactive”. The same measure for `C=C(C#N)CCC#N`: “inactive”; for `C=CC(=O)OC`: “inactive”; for `C#CCOC(C(=O)OCCN(C)C)(c1ccccc1)c1ccccc1`: “inactive”. In the case of `C=CCN1CC[C@]23c4c5ccc(O)c4O[C@H]2C(=O)CC[C@@]3(O)[C@H]1C5` it was “inactive”; in that of `CCOP(=S)(OCC)SCSCC`, “inactive”; in that of `NNC(=O)c1cccnc1`, “inactive”. In the case of `N#CCc1ccccc1` it was “inactive”. On to `Cc1ccc2ccccc2c1`, for which the Potency result was “inactive”. In the case of `Cl/C=C\C[N+]12CN3CN(CN(C3)C1)C2` it was “inactive”; in that of `BrCCCCBr`, “inactive”.

Turning to `CC(c1ccc(O)cc1)(c1ccc(O)cc1)c1ccc(O)cc1`, the Potency entry is “inactive”. In the case of `CN(C)c1ccc(N(C)C)cc1` it was “inactive”; in that of `CC1Sc2c(C(=O)O)c(=O)c3cc(F)c(N4CCNCC4)cc3n21` (stereo not given), “inactive”. In the case of `ClCc1cccc(Cl)c1` it was “inactive”; in that of `O=C1NCN(c2ccccc2)C12CCN(CCCOc1ccc(F)cc1)CC2`, “inactive”; in that of `CC(=O)[C@H]1CC[C@H]2[C@@H]3CC[C@H]4C[C@](C)(O)CC[C@]4(C)[C@H]3CC[C@]12C`, “inactive”.

For `COCCOCCO`, the Potency entry was “inactive”.

With `O=[N+]([O-])c1cc(C(F)(F)F)cc([N+](=O)[O-])c1Cl`, the Potency entry was “inactive”. The same measure for `Brc1ccccc1`: “inactive”; for `Nc1ccc([N+](=O)[O-])cc1[N+](=O)[O-]`: “inactive”. The same measure for `CCC(COC(=O)c1cc(OC)c(OC)c(OC)c1)(c1ccccc1)N(C)C` (stereo not given): “inactive”; for `CCOC(=O)COc1cc(-c2nn(C)c(OC(F)F)c2Cl)c(F)cc1Cl`: “inactive”. In the case of `O=S1OC[C@@H]2[C@H](CO1)[C@]1(Cl)C(Cl)=C(Cl)[C@@]2(Cl)C1(Cl)Cl` (stereo not given in full) it was “inactive”; in that of `Cc1ccc(-c2c(Cl)nc(C#N)n2S(=O)(=O)N(C)C)cc1`, “inactive”; in that of `O=C(C(Cl)(Cl)Cl)C(Cl)(Cl)Cl`, “inactive”. `C=CC(C)=O`: the Potency entry was “inactive”. In the case of `NCCCNCCCN` it was 49.7 µM (active); in that of `COC1=CC(=O)O[C@@H](CCc2ccccc2)C1`, “inactive”; in that of `CC[C@H]1C[C@H]2[C@@H]3CCC4=CC(=O)CC[C@@H]4[C@H]3CC[C@]2(C)[C@H]1O`, “inactive”.

Take `COP(=S)(OC)Oc1ccc([N+](=O)[O-])cc1Cl`: the Potency entry was “inactive”.

In the case of `O=C1CN=C(c2ccccc2)c2cc(Cl)ccc2N1CC1CC1`, the Potency entry is “inactive”. Turning to `O=C1C(=O)c2cccc3cccc1c23`, the Potency entry is “inactive”.

For the compound `Clc1cc(C(Cl)(Cl)Cl)cnc1Cl`, the Potency entry was “inactive”. For `C=CC(=O)OCC(C)O` (stereo not given), the Potency entry was “inactive”. The same measure for `O=S(=O)(Cl)c1ccccc1`: “inactive”. On to `COC(=O)c1cncn1C(C)c1ccccc1` (stereo not given), for which the Potency entry is “inactive”.

Turning to `O=C(O)COc1ccc(Cl)cc1`, the Potency entry was “inactive”.

Regarding `CCC(Br)(CC)C(=O)NC(N)=O`, the Potency result is “inactive”. The same measure for `O=C(O)CC(Cl)C(=O)O` (stereo not given): “inactive”.
